# Data published in PubChem BioAssay (Tox21).
# Inconclusive results are not listed. Entries that show only a call come without a potency. Activity calls are given as the source filed them. The call rests on the fitted dose curve; in most records, active means well fitted curve in the direction sought with a large enough effect in the repeat runs; inconclusive means weak or mixed curves; inactive means no such curve, though single readings can be large; an effect the other way counts as inactive or inconclusive.
# System: not listed separately
# Experiment: qHTS assay to identify small molecule antagonists of the estrogen related receptor (ERR) signaling pathway from Tox21 library - cell viability counter screen (AID 1224834); further: nearly all actives have a fitted effect of over 30% in size
# Details: ERR reporter cells viability, CellTiter-Fluor, 17.5 h; series mostly up to 92.4 µM
# How it was run: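 CellTiter-Fluor fluorescence measured; ERR cells; 17.5 h compound incubation at 37 C; 30 min reagent step.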
row,SMILES,Potency
1,O=C1Nc2cc(Cl)ccc2Oc2ccccc21,inactive
2,CC(=O)/C=C/C1C(C)=CCCC1(C)C (centres undefined),inactive
3,Oc1ccc(O)c2c(O)cccc12,inactive
4,CCCCCOC(=O)COc1cc(N2C(=O)C3=C(CCCC3)C2=O)c(F)cc1Cl,inactive
5,O=S1(=O)c2cccc3cccc(c23)N1CCCN1CCN(c2ccc(F)cc2)CC1,inactive
6,Cc1ncsc1CCO,inactive
7,O=[N+]([O-])c1cc[n+]([O-])cc1,inactive
8,CC(C)(Oc1ccc(Cl)cc1)C(=O)OCCCOC(=O)C(C)(C)Oc1ccc(Cl)cc1,inactive
9,CCCC(=O)OCC,inactive
10,O=C(O)/C=C/c1cnc[nH]1,inactive

# Biological target: Luciferin 4-monooxygenase (Photinus pyralis) (UniProt P08659)
# Experiment: qHTS assay to identify small molecule inhibitors of firefly luciferase (AID 1224835); further: nearly all actives have a fitted effect of over 25% in size; further: potency means the concentration at half of the fitted maximal effect
# Details: purified P. pyralis luciferase, luminescence inhibition; series mostly up to 115 µM
# How it was run: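 Quantitative HTS format; KM concentrations of both substrates. Purified P. pyralis FLuc activity quantified from luminescence images.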
# Chain of Luciferin 4-monooxygenase (Photinus pyralis) (P08659 whole entry, looked up): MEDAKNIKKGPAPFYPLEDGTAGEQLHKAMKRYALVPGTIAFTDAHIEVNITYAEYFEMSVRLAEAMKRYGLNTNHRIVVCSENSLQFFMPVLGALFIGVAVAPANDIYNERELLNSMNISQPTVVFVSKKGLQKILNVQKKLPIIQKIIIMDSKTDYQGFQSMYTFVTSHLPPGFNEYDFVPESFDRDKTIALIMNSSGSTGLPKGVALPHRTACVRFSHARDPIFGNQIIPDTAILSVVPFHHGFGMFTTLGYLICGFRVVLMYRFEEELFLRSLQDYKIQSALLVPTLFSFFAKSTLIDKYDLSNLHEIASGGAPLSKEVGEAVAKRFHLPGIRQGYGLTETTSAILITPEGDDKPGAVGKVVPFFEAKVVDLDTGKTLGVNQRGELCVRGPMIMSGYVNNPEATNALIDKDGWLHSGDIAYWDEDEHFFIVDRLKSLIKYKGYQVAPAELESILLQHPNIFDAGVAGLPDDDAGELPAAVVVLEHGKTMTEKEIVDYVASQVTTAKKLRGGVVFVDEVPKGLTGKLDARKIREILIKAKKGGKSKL
row,SMILES,Potency
1,Cc1ccc(C)o1,inactive
2,CCCCCCCCCC(=O)OCC,inactive
3,CC[C@H](C)[C@@H](C(=O)O)n1sc2ccccc2c1=O,17.8 µM (active)
4,O=C(NS(=O)(=O)/C=C/c1cccs1)c1ccc(F)cc1Br,inactive
5,CC(=O)O[C@H]1C[C@@H]2CC[C@@H]3[C@H](CC[C@@]4(C)[C@H]3C[C@H]([N+]3(C)CCCCC3)[C@@H]4OC(C)=O)[C@@]2(C)C[C@@H]1N1CCCCC1,inactive
6,CC(C)(C)c1cc(CCC(=O)OCC(COC(=O)CCc2cc(C(C)(C)C)c(O)c(C(C)(C)C)c2)(COC(=O)CCc2cc(C(C)(C)C)c(O)c(C(C)(C)C)c2)COC(=O)CCc2cc(C(C)(C)C)c(O)c(C(C)(C)C)c2)cc(C(C)(C)C)c1O,inactive
7,CN(C)C/C=C(/c1ccc(Br)cc1)c1cccnc1,inactive
8,O=c1[nH]cnc2ccccc12,inactive
9,Cc1ccc(C(=O)C(C)CN2CCCCC2)cc1 (centres undefined),inactive
